Experimental data: PubChem BioAssay
Calls of active or inactive are those of the source.

Columns and labels:
[1] = anti-His antibody binders, primary screen, artefact control for SMM control protein annotation, biochemical, small-molecule microarray, 635 nm fluorescence (AID 1128); conditions: anti-His Alexa647 antibody binding, higher = more signal;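 further: score merges feature fluorescence with signal-to-noise for each printed compound spot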
[2] = system: Human papillomavirus type 1a E7 protein (residues 1-88); test: HPV1a E7 small-molecule binders, primary screen, biochemical, small-molecule microarray, residues 1-88, 635 nm (AID 1129); conditions: small-molecule microarray binding, fluorescence 635 nm; higher = more signal
[3] = molecular target: Focal adhesion kinase 1 (Homo sapiens) (UniProt Q05397); test: small-molecule microarray binders of FAK, primary screen, biochemical, 635/667 nm fluorescence, BSA, DTT (AID 1130); conditions: PTK2 binding, 635 nm fluorescence, higher = more signal;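 further: composite of spot emission at 667 nm and signal to noise over triplicate slides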
[4] = system: Fibrinogen (Alexa647-labelled); test: fibrinogen binders on compound microarrays, profiling panel, artefact control for SMM control-protein annotation, biochemical, small-molecule microarray, 635/667 nm fluorescence (AID 1131); conditions: fibrinogen-A647 binding fluorescence, higher = more signal;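 further: z-score merges 667 nm fluorescence with per-spot signal-to-noise over triplicate slides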
[5] = molecular target: Follistatin (Homo sapiens) (UniProt P19883); test: follistatin binders on small-molecule microarrays, primary screen, biochemical, small-molecule microarray, 635/667 nm fluorescence (AID 1132); conditions: FST binding, 635 nm fluorescence, higher = more signal
[6] = molecular target: Fibroblast growth factor 2 (Homo sapiens) (UniProt P09038); test: FGF2 binders on small-molecule microarrays, primary screen, biochemical, small-molecule microarray, 635/667 nm fluorescence (AID 1133); conditions: small-molecule microarray binding, FGF2, fluorescence 635/667; higher = more signal
[7] = mitochondrial membrane potential change in A549 cells, profiling panel, cell-based, JC-1 fluorescence, basal, 24 h, 100 nL (AID 1138); conditions: higher = more signal;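 further: A549 lung adenocarcinoma cells under basal conditions with no added stimulus; test concentration not given here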
Lefty1 = Lefty1 binders on small-molecule microarrays, primary screen, biochemical, small-molecule microarray, 635/667 nm fluorescence (AID 1139); conditions: small-molecule microarray binding, fluorescence 635/667; higher = more signal
[8] = system: wheat germ agglutinin (Triticum aestivum), Alexa647-labelled; test: wheat germ agglutinin binders on compound microarrays, profiling panel, artefact control for SMM control-protein annotation, biochemical, small-molecule microarray, 635/667 nm fluorescence (AID 1140); conditions: WGA-A647 binding, 635 nm fluorescence, higher = more signal;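 further: score merges 667 nm feature emission with signal to noise over triplicate slides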
[9] = molecular target: Luciferin 4-monooxygenase (Photinus pyralis) (UniProt P08659); test: firefly luciferase enzyme inhibitors, primary screen, biochemical, luminescence, purified enzyme, 2006 set (AID 1141); conditions: SteadyGlo luminescence, 30 min, higher = more signal, called active from +8 up or from −8 down;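 further: cell-free assay with purified firefly luciferase at 100 ng per well in PBS; test concentration not given here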
Luciferin 4-monooxygenase (Photinus pyralis), sequence (P08659 whole entry, looked up): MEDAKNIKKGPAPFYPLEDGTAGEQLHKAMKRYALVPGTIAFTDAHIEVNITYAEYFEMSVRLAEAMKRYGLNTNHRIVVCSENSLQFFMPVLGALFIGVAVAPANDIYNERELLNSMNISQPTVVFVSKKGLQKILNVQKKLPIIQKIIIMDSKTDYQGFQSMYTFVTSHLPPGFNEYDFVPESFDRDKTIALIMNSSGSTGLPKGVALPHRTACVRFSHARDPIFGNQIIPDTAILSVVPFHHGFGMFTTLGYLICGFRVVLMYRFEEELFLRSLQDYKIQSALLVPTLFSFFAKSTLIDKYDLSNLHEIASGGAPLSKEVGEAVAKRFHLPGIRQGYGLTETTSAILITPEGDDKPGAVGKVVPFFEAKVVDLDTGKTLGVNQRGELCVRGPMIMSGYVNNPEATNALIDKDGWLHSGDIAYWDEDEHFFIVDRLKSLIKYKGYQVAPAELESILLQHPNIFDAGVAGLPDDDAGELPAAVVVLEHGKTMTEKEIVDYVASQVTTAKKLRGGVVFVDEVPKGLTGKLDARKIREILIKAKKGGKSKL

Fibroblast growth factor 2 (Homo sapiens), sequence (P09038 whole entry, looked up): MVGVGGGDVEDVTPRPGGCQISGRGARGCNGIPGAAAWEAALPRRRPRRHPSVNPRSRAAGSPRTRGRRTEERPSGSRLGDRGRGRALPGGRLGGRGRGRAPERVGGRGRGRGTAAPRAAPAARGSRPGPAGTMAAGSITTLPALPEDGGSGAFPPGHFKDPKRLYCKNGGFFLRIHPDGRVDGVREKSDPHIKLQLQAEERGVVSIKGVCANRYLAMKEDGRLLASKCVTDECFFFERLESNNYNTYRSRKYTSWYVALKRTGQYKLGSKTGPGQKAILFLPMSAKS
Follistatin (Homo sapiens), sequence (P19883 whole entry, looked up): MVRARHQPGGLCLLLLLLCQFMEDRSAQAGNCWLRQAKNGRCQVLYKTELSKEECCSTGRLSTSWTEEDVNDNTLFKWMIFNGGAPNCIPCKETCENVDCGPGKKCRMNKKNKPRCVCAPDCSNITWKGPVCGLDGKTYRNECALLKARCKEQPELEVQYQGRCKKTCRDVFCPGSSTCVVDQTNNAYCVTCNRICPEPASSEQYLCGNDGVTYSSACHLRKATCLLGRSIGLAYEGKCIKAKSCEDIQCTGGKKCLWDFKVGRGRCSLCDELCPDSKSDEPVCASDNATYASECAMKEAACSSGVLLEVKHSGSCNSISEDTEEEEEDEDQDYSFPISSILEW
Focal adhesion kinase 1 (Homo sapiens), sequence (Q05397 whole entry, looked up): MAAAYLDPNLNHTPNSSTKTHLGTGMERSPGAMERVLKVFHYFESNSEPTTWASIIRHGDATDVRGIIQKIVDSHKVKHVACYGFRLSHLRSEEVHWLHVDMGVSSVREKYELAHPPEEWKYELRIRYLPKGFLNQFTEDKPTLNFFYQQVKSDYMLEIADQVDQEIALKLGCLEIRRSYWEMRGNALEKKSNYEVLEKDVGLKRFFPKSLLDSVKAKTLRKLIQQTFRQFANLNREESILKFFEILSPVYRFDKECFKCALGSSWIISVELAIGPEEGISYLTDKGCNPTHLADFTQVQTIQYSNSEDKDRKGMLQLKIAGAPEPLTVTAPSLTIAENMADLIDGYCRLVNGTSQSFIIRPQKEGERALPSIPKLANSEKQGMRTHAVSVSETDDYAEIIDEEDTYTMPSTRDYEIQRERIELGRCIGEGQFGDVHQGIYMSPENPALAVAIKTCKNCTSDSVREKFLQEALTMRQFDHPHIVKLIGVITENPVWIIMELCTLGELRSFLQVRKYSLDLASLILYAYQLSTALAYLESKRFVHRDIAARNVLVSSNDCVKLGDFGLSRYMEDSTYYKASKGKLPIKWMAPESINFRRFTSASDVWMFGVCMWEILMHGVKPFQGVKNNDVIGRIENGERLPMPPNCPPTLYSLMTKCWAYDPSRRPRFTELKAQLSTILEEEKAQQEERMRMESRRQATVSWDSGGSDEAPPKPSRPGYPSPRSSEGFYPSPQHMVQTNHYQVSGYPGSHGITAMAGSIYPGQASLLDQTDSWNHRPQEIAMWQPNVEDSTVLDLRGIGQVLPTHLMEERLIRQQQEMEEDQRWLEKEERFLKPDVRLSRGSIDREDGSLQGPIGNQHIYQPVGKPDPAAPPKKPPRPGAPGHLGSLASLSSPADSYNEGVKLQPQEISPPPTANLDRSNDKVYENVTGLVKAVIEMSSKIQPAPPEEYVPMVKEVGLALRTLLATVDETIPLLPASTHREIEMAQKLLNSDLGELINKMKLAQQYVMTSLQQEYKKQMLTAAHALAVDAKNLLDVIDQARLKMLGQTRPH

SMILES	composite z-score [1]	composite z-score [2]	composite z-score [3]	composite z-score [4]	composite z-score [5]	composite z-score [6]	z-score [7]	composite z-score (Lefty1)	composite z-score [8]	z-score [9]
Cc1ccc(S[C@]2(C(=O)NCCCN(C)C)CC(=O)N(Cc3cc(C(F)(F)F)cc(C(F)(F)F)c3)[C@@H]2c2ccc(CO)cc2I)cc1	0.336	-0.77	-0.0785	-0.604	-0.816	-0.862	0.197	-0.536	0.0799	0.828 (inactive)
CCCC[C@H]1OB(O)C[C@H]2C1=C(COC)Cn1c(=O)n(-c3ccccc3)c(=O)n12	-0.152	0.169	-0.0429	0.4	0.464	-1.06	-0.514	0.63	0.435	0.382 (inactive)
COCCOC(=O)N1C(=O)[C@@]2(c3ccccc31)[C@H](C(=O)N1CCc3cc(OC)c(OC)cc3C1)[C@H]1C(=O)O[C@H](c3ccccc3)[C@H](c3ccccc3)N1[C@@H]2c1ccc(OCCO)cc1	2.67	1.22	0.789	0.896	1.25	1.1	-0.382	0.492	0.722	-1.76 (inactive)
CCOC(=O)C[C@H]1[C@H](OC(=O)c2ccc(-c3ccccc3)cc2)[C@@H](NC(=O)Cc2ccc(OC)cc2)c2cc(OCCCO)ccc2N1C(=O)c1ccccc1	0.0013	-0.483	0.0865	0.44	0.349	0.0164	0.188	0.299	0.241	0.785 (inactive)
NC(=O)NCC#Cc1ccc2c(c1)[C@]1(C(=O)N2)[C@H](C(N)=O)[C@H]2C(=O)O[C@H](c3ccccc3)[C@H](c3ccccc3)N2[C@@H]1c1ccc(O)cc1	-0.407	-0.655	-0.209	0.513	0.336	0.383	-1.27	-1.01	0.623	-0.192 (inactive)
COCCOC(=O)N1C(=O)[C@@]2(c3cc(C#CCC(C(=O)OC)C(=O)OC)ccc31)[C@H](c1ccccc1OCCO)N1[C@H](c3ccccc3)[C@H](c3ccccc3)OC(=O)[C@H]1[C@@H]2C(=O)NC[C@H](O)c1ccccc1	1.33	1.15	0.9	0.749	1.37	1.83	-0.671	1.41	0.339	-0.182 (inactive)
COc1ccc(C#Cc2ccc3c(c2)[C@]2(C(=O)N3)[C@H](c3ccccc3OCCO)N3[C@H](c4ccccc4)[C@H](c4ccccc4)OC(=O)[C@H]3[C@@H]2C(=O)Nc2nc3ccccc3s2)cc1	1.5	1.16	0.717	0.767	1.25	1.19	-2.28	1.33	0.828	-1.36 (inactive)
COC(=O)[C@]1(CCC(=O)OC(C)(C)C)N=C(c2ccc(OCCCO)cc2)O[C@@H]1c1ccccc1CN=[N+]=[N-]	0.0121	1.06	0.348	0.666	1.13	0.283	-0.208	-0.477	0.095	-0.76 (inactive)
CCCCCCc1nc(-c2cc(C)c(OC)c(C)c2)cc2c1[Si](C(C)C)(C(C)C)OC2	-0.164	0.103	0.0497	-0.419	0.578	-0.143	-0.693	0.275	-0.239	1 (inactive)
O=C1O[C@H](c2ccccc2)[C@H](c2ccccc2)N2[C@H]1[C@@H](C(=O)N1CCCCCCC1)[C@]1(C(=O)Nc3ccc(C#CC4=CCCCC4)cc31)[C@H]2c1ccc(OCCO)cc1	2.15	1.26	3.18	0.9	1.49	0.833	-1.3	1.65	1.47	-1.2 (inactive)
O=C1C[C@@](C(=O)NCCN2CCOCC2)(c2ccc([N+](=O)[O-])cc2)[C@@H](c2ccc(CO)cc2I)N1CC12CC3CC(CC(C3)C1)C2	1.37	1.24	0.656	0.954	1.19	1.22	-0.826	1.08	0.981	-1.51 (inactive)
CCC(CC)C(O)C1C=CC2C(=O)NC(=O)C2N1Nc1ccc(Cl)cc1Cl (stereo not given)	1.66	1.18	0.383	0.952	1.14	-0.0832	-0.00434	0.359	0.788	-0.533 (inactive)
COC(=O)[C@@]1(Cc2ccccc2)[C@H]2c3cc(C(=O)N(C)C)n(Cc4ccsc4Br)c3C[C@H]2CN1C(=O)c1ccccc1	1.18	1.24	0.483	0.834	0.797	-0.535	1.04	-0.143	0.948	0.78 (inactive)
COCCCNC(=O)[C@@]1(C)c2ccccc2C(=O)N(C(C)C)[C@H]1c1ccc(CO)cc1	1.42	1.14	0.624	0.648	1.16	0.802	0.168	0.499	0.342	-0.336 (inactive)
CCOC(=O)C[C@H]1[C@H](OC(=O)c2ccccc2-c2ccccc2)[C@@H](NC(=O)CC(C)C)c2cc(OCCCO)ccc2N1C(=O)Cc1ccc(OC)cc1	-0.272	0.149	-0.0432	0.522	-0.247	0.268	1.15	0.108	0.288	-0.0339 (inactive)
CC1CC/C=C\[C@H]2OC34C=CCN(Cc5ccccc5)C(=O)[C@H]3N(CCCO)C(=O)[C@@H]4C2C(=O)O1 (stereo not given in full)	0.522	-0.67	-0.364	0.623	-0.838	-0.536	-0.178	-0.215	-0.176	-0.483 (inactive)
CN1C(=O)C2C=CC(C(O)C3CC=CCC3)N(N(c3ccccc3)c3ccccc3)C2C1=O (stereo not given)	0.118	-1.42	0.102	0.0963	0.988	-0.179	0.43	0.449	0.259	0.529 (inactive)
COCCOC(=O)N1C(=O)[C@@]2(c3cc(C#Cc4ccc(OC)cc4)ccc31)[C@H](c1ccccc1OCCO)N1[C@H](c3ccccc3)[C@H](c3ccccc3)OC(=O)[C@H]1[C@@H]2C(=O)NC[C@H](O)c1ccccc1	0.992	1.24	0.824	0.782	1.33	1.6	-0.922	1.16	0.889	0.385 (inactive)
O=C(N1CCCCC1)[C@]1(Cc2ccccc2)N=C(c2ccc(OCCCO)cc2)O[C@@H]1c1ccccc1	2.63	1.19	0.534	0.632	0.301	0.042	-1.62	-0.506	0.99	-0.265 (inactive)
C=CCOC(=O)[C@H]1[C@@H]2C(=O)O[C@@H](c3ccccc3)[C@@H](c3ccccc3)N2[C@@H](c2ccc(OCCOC(=O)[C@H]3C[C@H]4C(=O)N[C@@H](CCCCNC(C)=O)C(=O)N4[C@H]3c3cccc(OCCO)c3)cc2)[C@]12C(=O)Nc1ccccc12	2.14	1.18	-0.333	0.525	1.31	1.53	-0.472	1.08	0.38	-0.487 (inactive)
C[C@H]1C2[C@H](Cc3ccccc3)NC(=O)[C@]23C(=O)N[C@H](Cc2ccccc2)C(=O)N2CCC[C@H]2C(=O)NC/C=C\C/C=C/C3[C@@H]2O[C@]12C (stereo not given in full)	0.102	-0.338	1.11	0.354	0.559	0.212	0.367	0.302	0.737	-0.587 (inactive)
